The full ranking holds about 33,000 sequences; the median of “E-score (-0.5 to 0.5)” is about -0.036, and the highest 2% start at about 0.37. The sample as a whole holds a higher share of the highest values than the screen did.
target: T1, Yer064c (UniProt P40041); test: PBM E-score (8-mer binding enrichment) (E-score (-0.5 to 0.5)); higher = stronger / more preferred TF binding; conditions: protein concentration: 200 nM; construct: GST-full length
T1 sequence: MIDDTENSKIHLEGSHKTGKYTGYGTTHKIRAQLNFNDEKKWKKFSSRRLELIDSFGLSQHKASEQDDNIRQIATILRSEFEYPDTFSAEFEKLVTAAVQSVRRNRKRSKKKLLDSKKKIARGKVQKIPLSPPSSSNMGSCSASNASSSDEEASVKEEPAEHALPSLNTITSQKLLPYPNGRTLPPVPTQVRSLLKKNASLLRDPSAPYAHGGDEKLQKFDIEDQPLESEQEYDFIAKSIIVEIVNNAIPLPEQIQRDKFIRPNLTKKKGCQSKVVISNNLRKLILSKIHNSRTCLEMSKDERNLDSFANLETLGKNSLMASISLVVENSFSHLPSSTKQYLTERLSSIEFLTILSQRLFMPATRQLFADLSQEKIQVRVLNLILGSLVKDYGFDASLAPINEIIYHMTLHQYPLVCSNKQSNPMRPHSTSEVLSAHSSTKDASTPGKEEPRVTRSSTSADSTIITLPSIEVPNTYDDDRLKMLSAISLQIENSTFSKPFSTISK
How it was run: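 Using PURExpress in vitro transcription/translation, GST-tagged yeast transcription factors were made in full-length or DNA-binding-domain form. These were applied at about 100-200 nM to double-stranded universal all-10-mer Agilent arrays, and bound protein was detected with fluorescent anti-GST. Scans were normalised with masliner before the Universal PBM Analysis Suite assigned E-scores to ungapped eight-base words pooled with their reverse complements.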

Row | Sequence | PBM E-score
1 | GAAGACGC | -0.193
2 | CCTAATCA | 0.376
3 | CTCATGAG | 0.3
4 | CAATCACG | 0.296
5 | AAGATTTC | 0.0103
6 | CCTGGAAG | -0.1
7 | AAAGTCAA | 0.319
8 | GCACTCAC | 0.0283
9 | GGACTCAC | 0.43
10 | GCGAGTCA | 0.485
11 | CGTCAGCA | -0.0315
12 | TGAAGTAA | 0.0152
13 | CAGACCGC | -0.0824
14 | ACGCATCT | -0.0617
15 | CCTCATCC | -0.323
16 | AGCTAGAT | -0.12
17 | CAATCAGC | 0.317
18 | AGATAGTC | 0.403
19 | CTGCACCC | -0.223
20 | GACGAGAC | -0.0639
